Here are results for two compounds from PubChem BioAssay (NCATS).

Assay [1] has as its target Rap guanine nucleotide exchange factor 3 (Homo sapiens) (UniProt O95398). Description: Counterscreen qHTS for agonist of cAMP-regulated guanine nucleotide exchange factor 3 (EPAC1) (AID 1645889). Note: nearly all actives have a fitted effect of over 40% in size. The settings on record: EPAC1 Rap1B-BODIPY-GDP exchange, fluorescence; series mostly up to 30.8 µM. The procedure, abridged: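 Rap1B-BODIPY-GDP 250 nM + GDP 50 uM; cpds 7-pt, final 9.74 nM–152 uM (activator mode) or from 7.32 nM upwards (inhibitor mode); RT; FI 480/540 nm at 5 and 30 min, then ± cAMP, reread.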
In general terms: A counterscreen serves to expose hits that act by an unwanted route or on another target.

The target of assay [2] is ATP-dependent 6-phosphofructokinase (Trypanosoma brucei brucei) (UniProt O15648). Description: qHTS Assay to Find Inhibitors of T. brucei phosphofructokinase: hit validation (AID 492961).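 Note: luminescence reports ADP formed as PFK phosphorylates fructose-6-phosphate with ATP.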 The following applies: T. brucei PFK, ADP-Glo luminescence; series mostly up to 24.3 µM. In a few lines: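 Measures ADP output of PFK (1.25 nM) at 0.1 mM ATP, 0.5 mM F6P, pH 8.0 TEA buffer with 5 mM MgCl2. No-enzyme wells define full inhibition; uninhibited enzyme wells define zero.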
Chain of ATP-dependent 6-phosphofructokinase (Trypanosoma brucei brucei) (O15648 whole entry, looked up): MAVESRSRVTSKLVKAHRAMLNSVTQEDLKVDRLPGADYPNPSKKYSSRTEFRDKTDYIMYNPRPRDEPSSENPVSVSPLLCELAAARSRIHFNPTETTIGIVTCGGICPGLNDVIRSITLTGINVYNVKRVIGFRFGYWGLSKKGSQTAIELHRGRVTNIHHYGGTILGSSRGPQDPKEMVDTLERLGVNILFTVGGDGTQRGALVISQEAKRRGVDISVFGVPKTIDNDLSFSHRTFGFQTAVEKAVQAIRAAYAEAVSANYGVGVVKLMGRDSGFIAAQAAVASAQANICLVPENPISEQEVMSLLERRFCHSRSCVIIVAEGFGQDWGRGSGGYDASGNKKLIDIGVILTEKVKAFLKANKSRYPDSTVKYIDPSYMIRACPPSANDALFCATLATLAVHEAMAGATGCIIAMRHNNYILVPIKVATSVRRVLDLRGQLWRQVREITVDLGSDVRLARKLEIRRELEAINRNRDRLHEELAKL
A general note: qHTS replaces the single test concentration by a dilution series.

A short description of assay [3]: NCATS anti-infectives library activity on the primary C. elegans qHTS viability assay (AID 1745855; calls by dose curve; note: potency is the fitted concentration of half-maximal effect). The settings on record: C. elegans worm area imaging, day 7. The procedure, abridged: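 Viability read-out is GFP fluorescence of PE254-GFP-FLuc C. elegans, measured by laser cytometry (488 nm) at day 0, 3 and 7. Ten L1 worms per well were incubated 7 days at 21 °C with compounds and bacterial capsules in S medium.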

In the next assay the test system is 3D7. Nature of the assay: qHTS profiling for inhibitors of Plasmodium falciparum proliferation (AID 504749). Note: potency is the fitted concentration of half-maximal effect; nearly all actives have a fitted effect of over 60% in size. The settings on record: P. falciparum in erythrocytes, SYBR Green DNA, 72 h; series mostly up to 12.8 µM. In a few lines:
(§1)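 Infected RBCs, 0.3% parasitemia/2.5% Hct final; cpd 72 h, 37 C, 5% CO2; lysis buffer with saponin/triton/SYBR Green I, o/n RT dark; FI 485/535; norm. to artemisinin (0.29 uM) and DMSO.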

The next assay deals with AS120. Described as above. The following applies: P. falciparum in erythrocytes, SYBR Green DNA, 72 h; series mostly up to 28.7 µM. The procedure, abridged: as §1
Another assay deals with ATS189. Described as above. The following applies: P. falciparum in erythrocytes, SYBR Green DNA, 72 h; series mostly up to 12.8 µM. In a few lines:
as §1

The next assay has as its system CP185. The assay is described as above. The settings on record: P. falciparum in erythrocytes, SYBR Green DNA, 72 h; series mostly up to 12.8 µM. In a few lines: as §1
Another assay deals with CP191. The description is as above. The settings on record: P. falciparum in erythrocytes, SYBR Green DNA, 72 h; series mostly up to 12.8 µM. The procedure, abridged: as §1
The test system of another assay is CP192. The description is as above. The following applies: P. falciparum in erythrocytes, SYBR Green DNA, 72 h; series mostly up to 28.7 µM. The procedure, abridged:
as §1

The subject of the next assay is CP194. The assay is described as above. The settings on record: P. falciparum in erythrocytes, SYBR Green DNA, 72 h; series mostly up to 12.8 µM. The procedure, abridged: as §1
The subject of another assay is CP201. The description is as above. The following applies: P. falciparum in erythrocytes, SYBR Green DNA, 72 h; series mostly up to 12.8 µM. In a few lines: as §1
The subject of a further assay is CP203. Described as above. The following applies: P. falciparum in erythrocytes, SYBR Green DNA, 72 h; series mostly up to 12.8 µM. In a few lines:
as §1

For the next assay, the system named is CP247. The description is as above. The following applies: P. falciparum in erythrocytes, SYBR Green DNA, 72 h; series mostly up to 12.8 µM. In a few lines: as §1
The next assay relates to CP286. Described as above. The settings on record: P. falciparum in erythrocytes, SYBR Green DNA, 72 h; series mostly up to 12.8 µM. In a few lines:
as §1

The next assay deals with CP291. The assay is described as above. The following applies: P. falciparum in erythrocytes, SYBR Green DNA, 72 h; series mostly up to 12.8 µM. The procedure, abridged:
as §1

Another assay relates to DIV30. Described as above. The settings on record: P. falciparum in erythrocytes, SYBR Green DNA, 72 h; series mostly up to 12.8 µM. In a few lines: as §1
For another assay, the system named is P94_40. The description is as above. The settings on record: P. falciparum in erythrocytes, SYBR Green DNA, 72 h; series mostly up to 12.8 µM. The procedure, abridged: as §1
The next assay relates to PC49. The assay is described as above. The following applies: P. falciparum in erythrocytes, SYBR Green DNA, 72 h; series mostly up to 12.8 µM. In a few lines: as §1
The test system of a further assay is TAB109. Described as above. The settings on record: P. falciparum in erythrocytes, SYBR Green DNA, 72 h; series mostly up to 12.8 µM. The procedure, abridged:
as §1

The test system of another assay is TAB113. The description is as above. The following applies: P. falciparum in erythrocytes, SYBR Green DNA, 72 h; series mostly up to 12.8 µM. In a few lines: as §1

Results filed as inconclusive are left out. Calls of active or inactive are those of the source. Unless noted, calls come from the whole dose curve; as a rule, active = well fitted curve in the direction sought with a large enough effect; inconclusive = small, poorly fitted or top-dose-only effect, or another doubt; inactive = no such curve, though single readings can be large; an effect the other way counts as inactive or inconclusive.

As to `COc1ccc(-c2cc(=O)c3c(OC)c(OC)c(OC)c(OC)c3o2)cc1`, in [1], the outcome was inactive.
With `Cc1cc(/C=C\c2ccc3cc(N(C)C)ccc3[n+]2C)c(C)n1-c1ccccc1`, the compound was called inactive in assay [2]. Further, the Potency in assay [3] was 29 µM (active); with 3D7 it was 0.891 µM (active); with AS120, 3.16 µM (active); in the assay with ATS189, 3.16 µM (active); in the assay on CP185, 1.58 µM (active); in the assay on CP191, 1.41 µM (active). Moreover, the Potency in the assay with CP192 is 2.03 µM (active); with CP194, 2.87 µM (active); in the assay on CP201, 3.22 µM (active); in the assay with CP203, 2.28 µM (active); in the assay with CP247 it was 3.55 µM (active); with CP286, 0.355 µM (active). For the same compound, the Potency is 3.61 µM (active) in the assay with CP291; 2.56 µM (active) in the assay with DIV30; 1 µM (active) in the assay on P94_40; 3.16 µM (active) with PC49; 1.41 µM (active) in the assay with TAB109; 1.78 µM (active) with TAB113.
